Source: PubChem BioAssay
“And” between values parts separate entries of the source, which are not always exact repeats. Equal entries are not always repeated. Inconclusive results are not listed. For some assays here: Measured potencies and affinities stand elsewhere. The source made the active and inactive calls. Unless noted, no rule for the calls is given here.

Key:
[1] = blockers of polyQ-driven CASP3 activation – cell-based (AID 1583); conditions: polyglutamine-induced caspase-3 activation, cell assay; stronger effect = higher value;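 tested at 10 µM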
[2] = yeast 75Q aggregation reduction – 75Q-TubU reporter (AID 1593); conditions: Yeast 75Q polyglutamine aggregation reporter
[3] = restoration of touch response, mutant HTT neurons – whole organism, C. elegans mechanosensory neurons, N-terminal huntingtin (AID 1599); conditions: C. elegans polyQ-huntingtin mechanosensory neurons, stronger effect = higher value
[4] = blockers of cytochrome c efflux from mitochondria – biochemical, purified mitochondria (AID 1603); conditions: stronger effect = lower value;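 also: mouse liver mitochondria challenged with calcium chloride; signal normalized to the plate average as 100%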
[5] = polyglutamine aggregate formation blockers (AID 1604); conditions: polyglutamine-induced protein aggregation inhibition assay; stronger effect = higher value; tested at 2.5 µM
[6] = glutamate transport activators, MN-1 cells, MN-1 cell line (AID 1612); conditions: MN-1 motor neuron cells, stronger effect = higher value;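 also: tested at 1 µM final; 0% = mean of DMSO vehicle wells on each plate; positive means more glutamate uptake than control and negative means less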
[7] = GFP-Q80 aggregate reduction, neuronal-like cells, cell-based, NGF-treated PC12, GFPQ80 (AID 1614); conditions: PC12 NGF-treated GFP-polyQ80 inclusion reduction;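 also: lower means fewer inclusions and 0 means no inclusions at all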
[8] = 75Q-TubH aggregate inhibition, S. cerevisiae, yeast (AID 1616); conditions: S. cerevisiae 75Q-TubH polyglutamine aggregation suppression; stronger effect = higher value
[9] = compounds altering circadian rhythm period length – cell-based, LOPAC library, luminescence reporter (AID 2774); conditions: circadian reporter cells, at 7 µM, actives lie on both sides;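 also: values are relative to mean of DMSO wells on each plate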
[10] = compounds altering viability of human ES cells (AID 493140); conditions: human embryonic stem cell survival screen; stronger effect = higher value;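 also: cells exposed to compounds for four days before counting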
[11] = biological target: ATP-dependent translocase ABCB1 (Homo sapiens) (UniProt P08183); experiment: P-glycoprotein substrate transport blockade – cell-based (AID 377; in the data active = fluorescence slope change above about 50%); conditions: MDR1-expressing cells, fluorescent substrate accumulation slope; stronger effect = higher value; concentration not given here
Sequence of ATP-dependent translocase ABCB1 (Homo sapiens) (P08183 whole entry, looked up): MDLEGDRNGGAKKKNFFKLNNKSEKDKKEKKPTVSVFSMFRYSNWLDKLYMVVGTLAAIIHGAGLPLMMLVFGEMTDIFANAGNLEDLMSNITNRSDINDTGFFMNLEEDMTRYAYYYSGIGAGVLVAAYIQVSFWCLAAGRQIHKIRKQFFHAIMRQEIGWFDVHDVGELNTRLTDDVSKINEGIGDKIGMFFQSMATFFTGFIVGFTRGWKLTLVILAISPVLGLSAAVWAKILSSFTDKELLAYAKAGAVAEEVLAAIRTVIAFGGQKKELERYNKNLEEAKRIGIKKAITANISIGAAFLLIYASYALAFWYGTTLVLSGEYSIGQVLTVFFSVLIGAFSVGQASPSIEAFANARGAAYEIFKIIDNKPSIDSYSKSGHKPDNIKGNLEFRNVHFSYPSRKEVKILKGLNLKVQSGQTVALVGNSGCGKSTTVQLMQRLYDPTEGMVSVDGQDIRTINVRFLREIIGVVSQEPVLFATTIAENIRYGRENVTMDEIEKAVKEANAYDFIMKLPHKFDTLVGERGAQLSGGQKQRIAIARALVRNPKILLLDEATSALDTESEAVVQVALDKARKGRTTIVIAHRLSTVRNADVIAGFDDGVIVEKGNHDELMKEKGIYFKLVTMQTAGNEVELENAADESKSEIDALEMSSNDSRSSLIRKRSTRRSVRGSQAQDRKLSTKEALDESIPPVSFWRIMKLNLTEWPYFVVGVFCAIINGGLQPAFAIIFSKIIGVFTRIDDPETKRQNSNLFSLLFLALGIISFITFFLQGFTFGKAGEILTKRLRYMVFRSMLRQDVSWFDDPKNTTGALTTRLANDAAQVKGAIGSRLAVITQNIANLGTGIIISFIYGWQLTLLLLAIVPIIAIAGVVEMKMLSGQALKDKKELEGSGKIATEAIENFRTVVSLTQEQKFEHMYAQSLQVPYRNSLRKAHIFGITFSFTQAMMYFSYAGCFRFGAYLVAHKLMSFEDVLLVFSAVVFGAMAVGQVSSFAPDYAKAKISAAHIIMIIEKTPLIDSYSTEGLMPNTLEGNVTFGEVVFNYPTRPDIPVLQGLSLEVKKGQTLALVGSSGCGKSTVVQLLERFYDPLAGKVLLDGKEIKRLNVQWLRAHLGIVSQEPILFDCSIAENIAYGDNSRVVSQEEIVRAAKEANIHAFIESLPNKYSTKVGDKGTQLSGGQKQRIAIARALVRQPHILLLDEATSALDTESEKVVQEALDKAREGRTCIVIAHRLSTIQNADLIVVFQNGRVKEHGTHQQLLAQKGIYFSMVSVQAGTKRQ

Row | SMILES | inhibition [1] | score [2] | rescue above control [3] | cytochrome c release ratio [4] | inhibition of aggregation [5] | glutamate uptake change [6] | inclusion score [7] | aggregation suppression score [8] | period change [9] | survival [10] | fluorescence slope change [11]
1 | C[N+]1(CCCCC[N+]2(C)CCCC2)CCCC1 | -38.1% | 1.14 | 1.54 | 0.89 | 49% | 1.85% | 2 | 1.31 | 0.04 h (inactive) | 22.2 (inactive) | –
2 | COc1ccc(CN(CCN(C)C)c2ccccn2)cc1 | 17.1% | 1.86 | 23.5 | 0.92 | 12.7% | 0.17% | 2 | 1.48 | 0.06 h (inactive) | 21.9 (inactive) | 102% (active)
3 | CCN(CC)CCOCCOC(=O)C1(c2ccccc2)CCCC1 | -3.33% | 1.27 | -4.04 | 0.8 | 94.4% | 7.48% | 1.5 | 1.37 | 0.125 h (inactive) | 5.08 (inactive) | –
4 | CCCOc1ccccc1-c1nc2n[nH]nc2c(=O)[nH]1 | -7.12% | 0.63 | 1.11 | 0.54 | 18.4% | -4.8% | 2 | 1.1 | -0.2 h (inactive) | 9.92 (inactive) | 11.9% (inactive)
5 | CN1Cc2c(N)cccc2C(c2ccccc2)C1 (stereo not drawn) | 63.6% | 1.13 | -9.83 | 0.88 | 75% | -14.3% | 2 | 1.65 | -0.06 h (inactive) | 19.8 (inactive) | 80.5% (active)
6 | C[C@](N)(Cc1ccc(O)c(O)c1)C(=O)O | 10.4% | 1.25 | 10.7 | 1.01 | 31.7% | 33% | 2 | 1.39 | -0.07 h (inactive) | 3.58 (inactive) | 52.1% (active)
7 | CC(=O)OCC1=C(C(=O)O)N2C(=O)[C@@H](NC(=O)CSc3ccncc3)[C@H]2SC1 | -8.64% | 1.04 | -6.1 | 1.02 | 71.9% | -2.14% | 2 | 1.12 | 0.035 h (inactive) | 1.83 (inactive) | 13.4% (inactive)
8 | COc1ccc(CCN(C)CCCC(C#N)(c2ccc(OC)c(OC)c2)C(C)C)cc1OC (stereo not drawn) | 15.1% | 1.28 | 2.45 | 0.62 | 62.8% | 24.7% | 2 | 1.45 | 0.12 h (inactive) | 22.4 (inactive) | –
9 | NCCCC(=O)O | 15.3% | 1.12 | -4.87 | 0.87 | 18.5% | -3.42% | 2 | 0.665 | 0.105 h (inactive) | – | –
10 | NC(=O)NO | -0.33% | 1.4 | -1.6 | 0.82 | 85.9% | 1.4% | 2 | 1.3 | -0.055 h (inactive) | – | –
11 | O=C1CC2(CCCC2)CC(=O)N1CCCCN1CCN(c2ncccn2)CC1 | -0.71% | 1.18 | 1.91 | 1.06 | 48.3% | 15.2% | 2 | 1.24 | -0.08 h (inactive) | 4 (inactive) | 65.3% (active)
12 | O=c1c(O)c(-c2ccc(O)c(O)c2)oc2cc(O)cc(O)c12 | 24.5% | 1.53 | 8.75 | 1.04 | 87.3% | 12.9% | 1 | 1.03 | -0.025 h (inactive) | 4.17 (inactive) and 87 (inactive) | –
13 | COc1ccc2[nH]cc(CCNC(C)=O)c2c1 | -10% | 1.34 | 0.33 | 0.49 | 46.1% | 7.67% | 2 | 1.76 | -0.21 h (inactive) | 15.4 (inactive) | –
14 | CC[N+](CC)(CC)CCOc1cccc(OCC[N+](CC)(CC)CC)c1OCC[N+](CC)(CC)CC | 2.37% | 1.11 | 4.9 | 1.78 | 83.6% | 40.5% | 2 | 1.15 | 0 h (inactive) | 28.5 (inactive) | –
15 | Cc1nnc(SCC2=C(C(=O)O)N3C(=O)[C@@H](NC(=O)Cn4cnnn4)[C@H]3SC2)s1 | 0.61% | 1.27 | 4.54 | 0.92 | 13.4% | 0.76% | 2 | 1.05 | -0.065 h (inactive) | 2.58 (inactive) | -6.8% (inactive)
16 | CCN(CC)CCNC(=O)c1cc(S(C)(=O)=O)ccc1OC | 6.97% | 1.47 | 10 | 5.94 | 79.2% | -0.98% | 2 | 1.49 | 0.15 h (inactive) | 16.2 (inactive) | 144% (active)
17 | COCCc1ccc(OCC(O)CNC(C)C)cc1 (stereo not drawn) | 9.55% | 0.98 | -6.09 | 0.97 | 69.7% | -0.51% | 2 | 0.579 | 0.045 h (inactive) | 15.4 (inactive) | 51% (active)
18 | C[N+](C)(C)CCCCCC[N+](C)(C)C | 1.59% | 1.14 | -10.3 | 0.92 | 72.2% | 11.7% | 2 | 1.28 | -0.005 hour (inactive) and -0.2 hour (inactive) | 12.8 (inactive) | –
19 | C#CCN(C)Cc1ccccc1 | 17% | 1.16 | 30.7 | 1.06 | 0% | -1.37% | 2 | 1.43 | 0.06 h (inactive) | 31.2 (inactive) | 71.9% (active)
20 | CC1(C)OC(=O)NC1=O | -3.41% | 1.47 | 14.1 | 0.85 | 33.3% | 12.7% | 2 | 1.01 | – | 9.33 (inactive) | 19.4% (inactive)
21 | CCn1cc(C(=O)O)c(=O)c2cc(F)c(N3CCNCC3)nc21 | -8.5% | 1.5 | 0.62 | 0.92 | -1.85% | -7.7% | 2 | 1.11 | – | 13.2 (inactive) | 3.6% (inactive)
22 | NCC1CCC(C(=O)O)CC1 (stereo not drawn) | -11.3% | 1.25 | 8.04 | 0.77 | 74.7% | 10.5% | 2 | 1.21 | – | 17.8 (inactive) | 64.7% (active)
23 | CCCCC1(COC(=O)CCC(=O)O)C(=O)N(c2ccccc2)N(c2ccccc2)C1=O | 9.48% | 1.11 | 9.03 | 1.09 | 57.1% | -2.57% | 2 | 0.747 | – | 3.58 (inactive) | 4.7% (inactive)
24 | O=C(O)CCC(=O)c1ccc(-c2ccccc2)cc1 | 1.96% | -0.44 | 4.61 | 1 | 18.2% | 6.02% | 2 | -0.185 | – | 32.7 (inactive) | 81% (active)
